Experimental findings from PubChem BioAssay AID493192 (National Center for Advancing Translational Sciences (NCATS), 2011) are described below.

Records with an inconclusive call do not appear. Values without a mark were called inactive. Active and inactive are the calls of the source. Calls come from the whole dose curve; as a rule, active = well fitted activation curve with a large enough effect; inconclusive = small, poorly fitted or top-dose-only effect; inactive = no such curve, though single readings can be large or run the other way.
Potency is the fitted concentration of half-maximal effect.

This test in a line: qHTS Assay for Identifying a Potential Treatment of Ataxia-Telangiectasia: Hit Validation. For activity change, positive = activation: 0% is about no effect.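 Note: phospho-KAP1 level by AlphaLISA as a proxy for ATM-like kinase activity.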 Conditions: Ataxia-telangiectasia cell-based hit validation qHTS, in ATM-null A-T patient fibroblasts; series mostly up to 76.9 µM; activity change, positive = activation: at the top concentration. Put shortly: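 hTERT-immortalized A-T patient fibroblasts (F2112) were dosed at up to 76.7 uM final for 60 min at 37C. After a further 30 min incubation, cells were lysed, and phospho-KAP1 was detected by AlphaLISA after 6 hr at 25C.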
On the technique in general: In qHTS, concentration-response curves come from the screen itself.
On to `CC(C)(C)C1CCC2(CC1)SCC(=O)N2c1ccccc1` (stereo unspecified), for which the “activity change, positive = activation” value was 16.1%.
Consider `O=C(CSc1ccccn1)N/N=C/C=C/c1ccccc1`, for which the “activity change, positive = activation” value was 0.699%.
For `O=C1NC(=Nc2ccccc2)CS1`, the “activity change, positive = activation” value was 12.2%.
`CN(C)c1cc(Nc2ccc(O)cc2)c([N+](=O)[O-])c2nonc12`: the “activity change, positive = activation” value is 8.03%.
On to `O=C(NCCCN1CCOCC1)c1ccc2c(c1)N(Cc1cccc(F)c1)C(=O)c1ccccc1S2`, for which the Potency is 7.33 µM (active).
For `Cc1ccc(C)c(-c2csc(Nc3ncccn3)n2)c1`, the “activity change, positive = activation” value was -1.05%.
On to `COc1ccc(C2NC(=S)NC3=C2N2CCC3CC2)cc1` (stereo unspecified), for which the Potency was 0.823 µM (active).
Take `CCC(=O)Nc1ccc(S(=O)(=O)c2ccc(NC(=O)CC)cc2)cc1`: the “activity change, positive = activation” value is -2.41%.
Consider `COc1ccc(CNC(=O)COc2cccnc2[N+](=O)[O-])cc1OC`, for which the “activity change, positive = activation” value was -0.35%.
Still for that read-out and setting: the same measure for `CCOc1ccc(C(=O)NC(=S)Nc2cccnc2)cc1[N+](=O)[O-]`: 19.7%; for `CNC(=O)Cc1csc2ccc(C)cc12`: -17%.
Still for that read-out and setting: the same measure for `Cc1ccc2c(c1)C(=O)CC(O)(C(F)(F)F)O2` (stereo unspecified): 0.694%; for `Cc1ccc(OC(=O)c2cc(C)nn2C(C)(C)C)cc1`: 12.9%; for `CCC(Oc1ccccc1)C(=O)N(C)CC(=O)N(CC(C)C)c1c(N)n(CC(C)C)c(=O)[nH]c1=O` (stereo unspecified): 22.7%.
For `c1ccc(CSc2nnc(-c3ccco3)n2Cc2ccco2)cc1`, the “activity change, positive = activation” value was 0.694%.
For `COC(=O)Cn1ccc2cc(S(=O)(=O)N3CCCCC3)ccc21`, the “activity change, positive = activation” value was 1.2%.
The same measure, in the same setting: then `Cc1nnc(SCC(=O)NC(=O)Nc2ccc3c(c2)OCCO3)n1N`, with -7.23%; and `COc1cccc(CNCc2ccc(OC)c3ccccc23)c1OC`, with 6.29%; and `C=C(C)n1c(=O)n(Cc2ccccc2C)c2ccccc21`, with 12.2%.
With `COc1ccccc1[C@H]1C(c2cccc(Cl)c2)=NN(c2ccccc2)[C@@H]1CO`, the “activity change, positive = activation” value is -7.64%.
The same measure, in the same setting: the same measure for `COc1ccc(-c2nc3n(c2C)Cc2ccccc2-3)cc1`: -24.9%; for `Cc1ccc(NC(=O)Nc2cccnc2)cc1NC(=O)Nc1cccnc1`: 4.55%.
As to `Cc1ccc(NC(=O)CSc2nnc([C@H](C)NC(=O)OC(C)(C)C)o2)c(C)c1`, the Potency was 26 µM (active).
Consider `O=C(NC12CC3CC(CC(C3)C1)C2)c1cccc(OC(F)F)c1`, for which the “activity change, positive = activation” value is -1.74%.
On the same count and under the same terms, the same measure for `COc1cc(CCC(=O)OCC(=O)N2CCc3ccccc32)cc(OC)c1OC`: -8.74%; for `Cn1cc(/C=N/NC(N)=S)c2ccccc21`: -7.64%; for `Brc1c(C[n+]2ccccc2)nc2ccccn12`: 39.5%.
As to `Clc1cccc(CN2CCC(Cc3ccccc3)CC2)c1`, the Potency is 13 µM (active).
`COc1ccc(Oc2ncnc3c2oc2ccc(Br)cc23)cc1`: the “activity change, positive = activation” value is 23.3%.
Same read-out and setting: the same measure for `CCOc1ccc(NC2=NCC(=O)N2Cc2cccs2)cc1`: -6.99%.
`CCS(=O)(=O)c1ccc(C(=O)Nc2ccccc2)c(Cl)c1Cl`: the Potency is 29.2 µM (active).
With `Cc1ccc(C(=O)Nc2sc3c(c2C(=O)O)CCCCC3)o1`, the “activity change, positive = activation” value was 11.1%.
As for `O=C(c1ccc(F)cc1)c1ccc(N2CCCCC2)cc1`, the Potency is 29.2 µM (active).
Turning to `FC(F)(F)c1cccc(OCC2CNC(=S)O2)c1` (stereo unspecified), the “activity change, positive = activation” value was -6.83%.
Turning to `CC(NC(=O)COC(=O)/C=C/c1ccc(Cl)cc1)c1ccccc1` (stereo unspecified), the “activity change, positive = activation” value was 0.803%.
For `Cc1ccccc1S(=O)(=O)Oc1ccc2ccc(O)cc2c1`, the “activity change, positive = activation” value is -4.17%.
